# Experimental data taken from PubChem BioAssay (Tox21).
# A number with no mark means an inactive call. Calls of active or inactive are those of the source. Calls come from the whole dose curve; as a rule, active = well fitted curve in the direction sought with a large enough effect in the signal ratio in the repeat runs (not every such curve was filed as active); inconclusive = weak or mixed curves, or effect the other way; inactive = no such curve, though single readings can be large or run the other way; the % refers to the signal ratio.
# Molecular target: Estrogen receptor (Homo sapiens) (UniProt P03372)
# Experiment: qHTS assay to identify small molecule antagonists of the estrogen receptor alpha (ER-alpha) signaling pathway (AID 743069)
# Conditions: HEK293 ER-alpha-UAS-bla, beta-lactamase ratio, antagonist mode; series mostly up to 69.4 µM; activity, negative = inhibition: at the top concentration
# Description: National Center for Advancing Translational Sciences [NCATS]
# NIH Chemical Genomics Center [NCGC]
# U.S. Environmental Protection Agency [EPA]
# National Institutes of Environmental Health Sciences [NIEHS]
# National Toxicology Program [NTP]
# U.S. Food and Drug Administration [FDA]
# Estrogen receptor (ER), a nuclear hormone receptor, plays an important role in development, metabolic homeostasis and reproduction. Two subtypes of ER, ER-alpha and ER-beta have similar expression patterns with some uniqueness in both types. Endocrine disrupting chemicals (EDCs) and their interactions with steroid hormone receptors like ER causes disruption of normal endocrine function. To identify the compounds that inhibit ER signaling, an ER-alpha-UAS-bla GripTiteTM cell line (Invitrogen, Carlsbad, CA, USA) containing a beta-lactamase reporter gene under the control of an Upstream Activator Sequence (UAS) stably integrated into HEK293 cells was used to screen the Tox21 10K compound library.
# Tox21 Assay Protocol Summary:
# ER-alpha-bla cells were cultured in assay medium containing 2% charcoal stripped FBS overnight in the culture flasks before the assay was performed. The cells were dispensed at 5,000 cells/5 uL of assay medium per well into black wall/clear-bottom 1536-well plates using a Multidrop Combi (ThermoFisher Scientific, Waltham, MA) dispenser. After the assay plates were incubated at a 37C and 5% CO2 for 4 hr, 23 nL of compounds dissolved in DMSO, positive controls or DMSO only was transferred to the assay plate by a Pintool station (Kalypsys, San Diego, CA), followed by addition of 1 uL of 17beta-estradiol in assay medium using a Flying Reagent Dispenser (Aurora Discovery, San Diego, CA). The plates were incubated at 37C and 5% CO2 for 18 hr. Then 1 uL of LiveBLAzerTM B/G FRET substrate was added using a Flying Reagent Dispenser, the plates were incubated at room temperature for 2 hours, and fluorescence intensity was measured by an Envision plate reader (PerkinElmer, Shelton, CT).
# % is set by controls: 0 for no effect and ±100 for the full control effect; potency is the fitted concentration of half-maximal effect.
# Estrogen receptor (Homo sapiens), sequence (P03372 whole entry, looked up): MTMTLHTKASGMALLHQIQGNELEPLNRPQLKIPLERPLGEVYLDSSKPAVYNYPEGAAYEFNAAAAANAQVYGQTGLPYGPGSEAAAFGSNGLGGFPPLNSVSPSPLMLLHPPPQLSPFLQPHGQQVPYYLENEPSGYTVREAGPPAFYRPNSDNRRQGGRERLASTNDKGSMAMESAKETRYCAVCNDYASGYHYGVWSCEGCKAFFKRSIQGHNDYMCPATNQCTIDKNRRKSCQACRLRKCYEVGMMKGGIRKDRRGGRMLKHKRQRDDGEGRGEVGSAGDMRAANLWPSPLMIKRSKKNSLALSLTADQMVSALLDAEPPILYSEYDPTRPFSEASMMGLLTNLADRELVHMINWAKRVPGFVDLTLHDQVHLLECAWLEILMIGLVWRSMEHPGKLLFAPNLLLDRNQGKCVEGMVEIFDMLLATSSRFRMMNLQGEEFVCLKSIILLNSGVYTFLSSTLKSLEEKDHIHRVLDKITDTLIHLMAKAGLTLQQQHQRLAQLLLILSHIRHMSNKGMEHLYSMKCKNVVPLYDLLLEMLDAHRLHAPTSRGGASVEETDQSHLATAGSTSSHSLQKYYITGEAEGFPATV
SMILES,"activity, negative = inhibition",Potency
CN=C(N)NC(=O)Nc1c(C)cccc1C,-15.8%,
CCOCCC(=O)OCC,11.1% [at 79.1 µM],
O=CNNC=O,8.63% [at 79.1 µM],
[Cl][Nd]([Cl])[Cl],-11.1%,
Cc1ccc(S(=O)(=O)NC(=O)NC2CCCCC2)cc1,3.21%,
CC1CCc2nccnc21 (stereo not given),13.1%,
C=CC(=O)O,,inactive
CNC1CCCN(c2c(F)cc3c(=O)c(C(=O)O)cn(C4CC4)c3c2OC)C1 (stereo not given),-3.24%,
COC(C)(C)OC,-9.1%,
CC[C@H]1OC(=O)[C@H](C)[C@@H](O[C@H]2C[C@@](C)(OC)[C@@H](O)[C@H](C)O2)[C@H](C)[C@@H](O[C@@H]2O[C@H](C)C[C@H](N(C)C)[C@H]2O)[C@](C)(O)C[C@@H](C)/C(=N\OCOCCOC)[C@H](C)[C@@H](O)[C@]1(C)O,,inactive
Nc1cccc2c(N)cccc12,34.9%,
CNc1c2c(nn1C)CCCC2,3.3%,
CC(C)CC(O)CC(C)C,-10.9%,
CC(C)N(C)C,8.9%,
CC(C)C1CCC(C(=O)N[C@H](Cc2ccccc2)C(=O)O)CC1 (stereo not given in full),-4.71%,
CC1=CC[C@@H]2C[C@H]1C2(C)C,12.8% [at 15 µM],
CC(C)(C)C(O)/C=C/c1ccc2c(c1)OCO2 (stereo not given),7.68%,
CCN(Cc1cccc(S(=O)(=O)O)c1)c1ccc(C(=C2C=CC(=[N+](CC)Cc3cccc(S(=O)(=O)O)c3)C=C2)c2ccc(O)cc2S(=O)(=O)[O-])cc1,-3.12%,
CC(C)c1ccc(C#N)cc1,-9.74%,
CC(C)C(O)C(C)(C)CO (stereo not given),5.65% [at 79.1 µM],

SMILES,"activity, negative = inhibition",Potency
CC(=O)OC(C)C[N+](C)(C)C (stereo not given),1.68% [at 32.6 µM],
C=C(C)C(=O)OCCC(F)(F)C(F)(F)C(F)(F)C(F)(F)C(F)(F)C(F)(F)F,-4.48%,
CC(C)COC(=O)COc1cc(Cl)c(Cl)cc1Cl,5.41%,
O=[N+]([O-])c1ccc2ncccc2c1,16%,
CC(C)(C(=O)c1cccnc1)c1cccnc1,12.1% [at 32.6 µM],
BrC(Br)C(Br)Br,-4.95%,
Cc1ccc(Nc2c(F)cccc2Cl)c(CC(=O)O)c1,-27.9%,
Cc1ccc(N(CCO)CCO)cc1,15.8%,
COc1ccc(CCN(C)CCCN2CCc3cc(OC)c(OC)cc3CC2=O)cc1OC,9.81%,
CCCCCCCCCCCSCC(=O)O,,54.9 µM [inconclusive] (active)
COc1cc(NC(C)CCCN)c2ncccc2c1 (stereo not given),-10.9% [at 32.6 µM],
OCC(CO)n1cnc(-c2ccc(F)cc2)c1-c1ccnc(Oc2ccccc2)n1,-6.88%,
CC1=C2[C@@H]([C@H](C)CC[C@H]2/C=C(\C)C(=O)O)[C@H](O)C1,-54.7%,
CCOC(=O)c1ccc(NC(=O)CN2CCCCC2)cc1,-12.2%,
Nc1c(Cl)cc(Cl)cc1[N+](=O)[O-],24.8%,
O=C(O)CO,-20.7%,
CCCCCCC(O)CCOC(C)=O (stereo not given),-16.2% [at 214 µM],
CCN(CC)CCNC(=O)c1cc(Cl)c(N)cc1OC,1.13%,
O=[N+]([O-])C1(Br)COCOC1,-22.7%,
CC(C)(O)CCc1ccccc1,16.2%,
